Screens deposited in PubChem by several laboratories.
Sampled rows, rich in hits. Any-hit rate of the full collection: about 1.9%.
Rev-erbA mod: Rev-erb alpha (human) modulation; P20393; Rev-erbα–FITC-DNA binding, fluorescence polarization, 90 min; activity, % at 10 µM; 370,000 tested, 0.79% active; AID 1259318;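 active = activity above about 14%, limit read from the data; passing the limit was not always enough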;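 also: 0% = DMSO wells with 35 nM protein and 100% = DMSO wells with 750 nM protein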
Target sequence (P20393 whole entry, looked up): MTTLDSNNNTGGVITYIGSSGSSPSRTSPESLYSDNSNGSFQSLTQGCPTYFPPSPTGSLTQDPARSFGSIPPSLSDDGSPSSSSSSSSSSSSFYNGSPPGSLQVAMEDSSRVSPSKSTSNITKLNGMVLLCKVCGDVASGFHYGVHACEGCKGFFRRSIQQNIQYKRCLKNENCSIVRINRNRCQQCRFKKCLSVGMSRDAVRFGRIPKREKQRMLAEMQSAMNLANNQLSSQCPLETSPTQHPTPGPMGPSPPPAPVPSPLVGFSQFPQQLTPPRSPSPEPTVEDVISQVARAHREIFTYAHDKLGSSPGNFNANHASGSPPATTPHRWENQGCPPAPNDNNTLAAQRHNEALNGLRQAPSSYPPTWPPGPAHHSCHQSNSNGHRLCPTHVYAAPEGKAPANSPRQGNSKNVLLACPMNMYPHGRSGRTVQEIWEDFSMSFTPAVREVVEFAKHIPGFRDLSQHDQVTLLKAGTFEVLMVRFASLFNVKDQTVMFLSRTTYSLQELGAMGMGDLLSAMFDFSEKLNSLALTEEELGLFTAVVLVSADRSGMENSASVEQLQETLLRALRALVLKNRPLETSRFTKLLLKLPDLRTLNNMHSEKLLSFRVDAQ
ZTA DNA inh: ZTA (EBV) inhibition in EBNA-1 counter-screen; ZTA-DNA binding, fluorescence polarization; 320,000 tested, 0.15% active; inhibition, % at 11 µM; in the data active = inhibition above about 33%
aDG glyco act: increases alpha dystroglycan glycosylation; AID 624168; Pro5-aDG cells, alpha-DG glycosylation AlphaScreen (IIH6); 0% Pro5, 100% B10-LARGE cell signal; activation, % at 10 µM; 360,000 tested, 0.22% active;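 active = activation of at least 8% versus controls, or a plate z-score of at least 8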;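 also: Pro5 are CHO cells carrying HIG-tagged alpha-DG that lacks glycosylation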
PG9 binder: small molecules binding HIV-1 gp120 antibody PG9. TR-FRET gp120-PG9 antibody binding. inhibition, % at 6.7 µM. 360,000 tested, 0.43% active. AID 624416; in the data active = inhibition above about 8.5%
EBNA-1 inh: blocks EBNA-1 binding to DNA. AID 1950. EBNA-1 DNA binding, fluorescence polarization. 300,000 tested, 0.34% active. inhibition, % at 14.8 µM; in the data active = inhibition above about 28%
NCF1 inh: inhibitors of human p47phox binding | p47phox/p22phox peptide binding, fluorescence polarization, 2 h | inhibition, % at 24.7 µM | 220,000 tested, 0.53% active;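 active = inhibition above about 30%, limit read from the data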;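 also: 0% = p47phox with labelled peptide and 100% = labelled peptide alone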
NR1D1 mod conf: Rev-erb alpha (human) modulation, hit confirmation; 3,000 tested, 61% active; AID 1259319; Rev-erb alpha FITC-DNA binding, fluorescence polarization, 90 min; activation, % at 25 µM; shares compounds with Rev-erbA mod;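 active = activation at or above a set limit, or at least 3 SD above the negative control mean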;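 also: 0% = 35 nM protein with DMSO and 100% = 750 nM protein high control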
RORg DNA counter: counter-screen for Rev-erb alpha modulators: RORgamma DNA binding | shares compounds with Rev-erbA mod | purified RORgamma protein-FITC-DNA binding, fluorescence polarization | IC50, µM | 910 tested, 8% active | AID 1259320;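 active = Compounds whose fitted half-maximal concentration for disrupting protein-DNA binding is below 10 micromolar; the record names Rev-erb in its text, so the target is in doubt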
An asterisk follows results filed as active; . = no result given.

SMILES	Rev-erbA mod	ZTA DNA inh	aDG glyco act	PG9 binder	EBNA-1 inh	NCF1 inh	NR1D1 mod conf	others
O=[N+]([O-])c1ccc(N2CCCCC2)c2ncccc12	10.1	11.6	0.8	-1.7	2.9	-7.4	.
O=C1NC(=S)SC1=Cc1ccc(N(CCCl)CCCl)cc1	23.6*	.	1.1	-1.8	.	.	19.9*
O=[N+]([O-])c1ccc(N2CCCCCC2)c2nonc12	55.8*	-7.7	-0.1	-4.2	-9.9	.	48.7*	RORg DNA counter=4.13*
O=C1NC(=O)N(c2ccc3c(c2)OCO3)C(=O)/C1=C\c1ccc(N2CCCCC2)o1	26.0*	1.6	-0.5	-7.9	-4.0	-50.6	25.7*
O=C(Nc1ccc(Br)cc1)c1cc(Br)cc(Br)c1O	-1.6	.	.	.	.	.	.
O=C(NC(=O)c1c(F)cccc1F)Nc1cc(Cl)c(OC(F)(F)C(F)C(F)(F)F)cc1Cl (configuration not stated)	2.6	.	.	.	.	.	.
CC(C)(C)n1nnnc1C1CN=C(c2ccccc2)c2ccccc2N1 (configuration not stated)	-1.2	.	.	.	.	.	.
CCCCCn1c(=O)c(C(=O)Nc2ccccc2)c(O)c2ccccc21	21.2*	-4.3	0.1	-2.6	-18.7	.	4.3
O=c1[nH]c(=S)n(Cc2ccc(F)cc2)c(O)c1C=NCc1ccc2c(c1)OCO2	25.1*	-3.3	0.0	0.7	5.7	-95.0	12.2
c1ccc(Cn2nnnc2C2CN=C(c3ccccc3)c3ccccc3N2)cc1 (configuration not stated)	12.2	.	.	.	.	.	.
CN1C(=O)C(=Cc2ccc(N3CCOCC3)o2)C(=O)N(C)C1=O	40.7*	-1.7	0.1	-9.0	2.2	-37.1	44.1*	RORg DNA counter=>40
Cc1ccccc1N1C(=O)NC(=O)/C(=C/c2ccc(N3CCOCC3)o2)C1=O	16.8	-16.9	0.2	-4.0	-6.5	-87.7	.
O=[N+]([O-])c1ccc(NCc2ccccc2)c2nonc12	37.8*	4.5	.	-3.5	-5.8	-5.4	52.4*	RORg DNA counter=4.13*
CN1CC(CNC(=O)OCc2ccccc2)CC2c3cccc4c3c(cn4C)CC21 (configuration not stated)	6.2	.	.	.	.	.	.
O=c1c(C=NCCN2CCNCC2)c(O)n(C2CCCCC2)c(=O)n1C1CCCCC1	.	5.6	1.2	.	0.2	-19.3	.
CCCCOC(=O)COc1cc(C)cc2oc(=O)c3c(c12)CCC3	26.1*	20.0	0.0	-2.0	1.8	-3.6	13.5
COc1cccc(N=Nc2c(O)[nH]c(=S)[nH]c2=O)c1	5.4	-5.0	0.2	-10.3	1.3	-21.2	.
O=c1cc(C(F)(F)F)c2cc3c4c(c2o1)CCCN4CCC3	-0.3	2.1	0.4	1.9	2.4	-23.6	.
O=c1n(Cl)c(=O)n(Cl)c(=O)n1Cl	-0.2	.	.	.	.	.	.
CCCCCCn1c(=O)c(C(=O)Nc2cnccn2)c(O)c2ccccc21	13.6*	-12.1	3.6	-2.2	3.4	-3.4	17.4
Cc1cc2c(C(F)(F)F)cc(=O)oc2c2c1NCCC2	17.3*	3.4	0.2	3.1	-11.6	-13.3	16.9*
CN1/C(=C\C=C2C(=O)NC(=S)NC2=O)C(C)(C)c2ccccc21	25.0*	.	0.2	-25.2	.	-231.7	53.2*	RORg DNA counter=>40
CN1C(=O)C(=Cc2ccc(N3CCCCCC3)o2)C(=O)N(C)C1=S	38.7*	-5.7	-0.5	-2.5	-4.7	-129.1	60.4*	RORg DNA counter=>40
CCCCOCCCN1C(C)=CC(=C2C(=O)NC(=S)NC2=O)C=C1C	41.4*	20.0	0.0	-1.1	0.4	-11.6	-1.7
COc1ccc(N=Nc2c(O)[nH]c(=S)[nH]c2=O)cc1	26.7*	-3.1	-0.2	-11.6	-2.6	-101.7	18.8*
SMILES	Rev-erbA mod	ZTA DNA inh	aDG glyco act	PG9 binder	EBNA-1 inh	NCF1 inh	NR1D1 mod conf	others
CC(C)(O)C(Cl)(Cl)Cl	-2.5	.	.	.	.	.	.
O=c1[nH]c(=S)[nH]c(O)c1N=Nc1ccc2c(c1)OCCO2	30.4*	-2.0	0.1	-13.0	-6.6	-137.1	25.3*
CCCCCn1c(=O)c(C(=O)Nc2ccccn2)c(O)c2ccccc21	-0.7	7.9	2.2	0.9	10.9	.	.
C[n+]1c(-c2ccccc2)c2cc(N)ccc2c2ccc(N)cc21	-21.8	-20.6	0.3	-17.5	7.9	.	.
CC(=O)N1c2ccccc2C(c2ccccc2)=NCC1C(=O)NC1CCCCC1 (configuration not stated)	5.3	.	.	.	.	.	.
Nc1ccc2ccc3cccc[n+]3c2c1	127.3*	-13.6	-0.1	2.0	1.9	.	105.2*	RORg DNA counter=>40
CC1(C)OC(c2ccccc2)=C/C(=C/C=C2C(=O)NC(=S)NC2=O)O1	5.2	10.4	.	-1.2	-3.9	-249.0	.
Cn1cc(Br)c(C(=O)Nc2ccc3c(C(F)(F)F)cc(=O)oc3c2)n1	15.1*	.	-0.2	0.3	.	.	2.9
CN(c1ccc(O)cc1)c1ccc([N+](=O)[O-])c2nonc12	25.1*	.	-0.4	-6.7	.	.	29.7*	RORg DNA counter=>40
CN(C)CCN=Cc1c(O)n(Cc2ccc3c(c2)OCO3)c(=S)[nH]c1=O	3.7	5.4	-0.1	-0.5	-1.5	-16.1	.
C[C@H](N)[C@H](O)c1ccc(O)c(O)c1	-32.5	.	.	.	.	.	.
CCCC(C)C1(CC)C(=O)NC(=O)NC1=O (configuration not stated)	-8.1	.	.	.	.	.	.
